# Measurements as given in PMC7862700, “An all-to-all approach to the identification of sequence-specific readers for epigenetic DNA modifications on cytosine”.
# What was measured:
# Assay in all cases: DAPPL (digital affinity profiling via proximity ligation, sequencing); 10 mM Tris-HCl pH 7.5, 50 mM NaCl, 1 mM DTT, 4% glycerol, room temperature, 30 min; GST-TFs on glutathione beads, 16-mer random dsDNA library, 0.1% formaldehyde crosslink after washing; high values mean tight binding
# [1] = target: HSF1 (Homo sapiens, UniProt Q00613 1-529); conditions: protein: recombinant; tags: N-terminal GST; chain copies: 3; dsDNA, one strand shown
# Procedure, shortened: (§1)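 Binding signal is each hexamer's read frequency for a factor divided by its frequency in the tag-only sample. The factors were GST-fused human transcription factors from yeast, captured on glutathione beads, DNA-barcoded and pooled with that sample. Pools were incubated with 200 nmole of a random double-stranded 16-mer DNA library in Tris/NaCl/DTT/glycerol buffer at room temperature for 30 min, then washed, crosslinked with 0.1% formaldehyde, proximity-ligated with BsaI/T4 ligase (1 h, 37 °C), PCR-amplified and sequenced on an Illumina NextSeq500.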
# [2] = target: T1, SPIC (Homo sapiens, UniProt Q8N5J4 1-248); conditions: protein: recombinant; tags: N-terminal GST; dsDNA, one strand shown
# T1 sequence: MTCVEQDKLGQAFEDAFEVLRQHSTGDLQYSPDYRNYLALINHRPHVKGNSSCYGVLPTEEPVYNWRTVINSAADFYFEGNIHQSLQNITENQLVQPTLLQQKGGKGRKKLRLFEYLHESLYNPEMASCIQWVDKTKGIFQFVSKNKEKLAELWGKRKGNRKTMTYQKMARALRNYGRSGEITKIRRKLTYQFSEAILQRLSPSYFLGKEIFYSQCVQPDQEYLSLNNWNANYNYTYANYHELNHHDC
# Procedure, shortened: as §1
# [3] = target: T2, ELK4 (Homo sapiens, UniProt P28324-2 1-405); conditions: protein: recombinant; tags: N-terminal GST; dsDNA, one strand shown
# T2 sequence: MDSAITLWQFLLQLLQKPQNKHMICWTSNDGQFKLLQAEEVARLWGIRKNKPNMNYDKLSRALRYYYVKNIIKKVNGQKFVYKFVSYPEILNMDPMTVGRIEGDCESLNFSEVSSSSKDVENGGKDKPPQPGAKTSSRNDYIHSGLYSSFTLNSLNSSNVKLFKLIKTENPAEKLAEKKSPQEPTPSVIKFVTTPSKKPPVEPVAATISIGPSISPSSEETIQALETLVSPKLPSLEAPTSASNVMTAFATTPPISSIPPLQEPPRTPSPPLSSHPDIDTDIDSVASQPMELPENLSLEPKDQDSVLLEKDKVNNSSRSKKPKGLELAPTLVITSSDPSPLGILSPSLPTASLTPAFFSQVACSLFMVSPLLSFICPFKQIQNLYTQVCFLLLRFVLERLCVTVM
# Procedure, shortened: as §1
# [4] = target: T3, ETV2 (Homo sapiens, UniProt O00321 1-342); conditions: protein: recombinant; tags: N-terminal GST; dsDNA, one strand shown
# T3 sequence: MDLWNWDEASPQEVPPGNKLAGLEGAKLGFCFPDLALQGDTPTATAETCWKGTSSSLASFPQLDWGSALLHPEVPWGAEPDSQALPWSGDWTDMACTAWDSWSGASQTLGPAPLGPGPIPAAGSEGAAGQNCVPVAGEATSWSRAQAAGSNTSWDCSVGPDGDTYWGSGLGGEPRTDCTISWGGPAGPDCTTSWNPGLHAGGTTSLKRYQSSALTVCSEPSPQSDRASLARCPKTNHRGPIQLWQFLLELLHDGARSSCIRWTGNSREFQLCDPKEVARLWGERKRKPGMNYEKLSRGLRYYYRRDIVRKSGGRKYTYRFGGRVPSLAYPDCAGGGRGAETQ
# Procedure, shortened: as §1
# [5] = target: T4, ELK1 (Homo sapiens, UniProt P19419 1-428); conditions: protein: recombinant; tags: N-terminal GST; dsDNA, one strand shown
# T4 sequence: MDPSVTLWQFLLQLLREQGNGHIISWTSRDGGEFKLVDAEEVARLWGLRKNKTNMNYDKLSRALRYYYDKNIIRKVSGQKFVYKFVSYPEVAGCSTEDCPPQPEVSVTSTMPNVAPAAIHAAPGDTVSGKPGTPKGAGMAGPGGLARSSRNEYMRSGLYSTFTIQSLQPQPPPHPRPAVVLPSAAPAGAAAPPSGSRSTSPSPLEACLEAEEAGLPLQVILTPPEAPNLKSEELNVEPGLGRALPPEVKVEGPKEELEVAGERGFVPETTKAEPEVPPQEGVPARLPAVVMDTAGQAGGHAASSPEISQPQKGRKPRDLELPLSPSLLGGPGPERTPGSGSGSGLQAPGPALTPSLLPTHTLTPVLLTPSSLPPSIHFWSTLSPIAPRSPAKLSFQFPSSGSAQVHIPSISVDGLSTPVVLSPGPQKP
# Procedure, shortened: as §1
# [6] = target: T5, GABPA (Homo sapiens, UniProt Q06546 1-454); conditions: protein: recombinant; tags: N-terminal GST; dsDNA, one strand shown
# T5 sequence: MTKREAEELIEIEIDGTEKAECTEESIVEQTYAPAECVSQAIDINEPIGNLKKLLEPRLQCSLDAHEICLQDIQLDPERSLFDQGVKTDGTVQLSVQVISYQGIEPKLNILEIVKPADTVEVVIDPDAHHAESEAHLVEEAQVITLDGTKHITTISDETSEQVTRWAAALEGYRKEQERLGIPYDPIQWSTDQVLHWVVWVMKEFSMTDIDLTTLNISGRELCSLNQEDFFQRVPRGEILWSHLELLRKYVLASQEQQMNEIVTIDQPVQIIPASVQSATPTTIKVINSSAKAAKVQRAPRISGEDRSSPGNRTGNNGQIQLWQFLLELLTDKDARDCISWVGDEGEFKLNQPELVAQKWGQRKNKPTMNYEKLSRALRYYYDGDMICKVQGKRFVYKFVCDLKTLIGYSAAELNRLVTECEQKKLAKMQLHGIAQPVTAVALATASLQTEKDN
# Procedure, shortened: as §1
# [7] = target: T6, ERG (Homo sapiens, UniProt P11308 1-479); conditions: protein: recombinant; tags: N-terminal GST; dsDNA, one strand shown
# T6 sequence: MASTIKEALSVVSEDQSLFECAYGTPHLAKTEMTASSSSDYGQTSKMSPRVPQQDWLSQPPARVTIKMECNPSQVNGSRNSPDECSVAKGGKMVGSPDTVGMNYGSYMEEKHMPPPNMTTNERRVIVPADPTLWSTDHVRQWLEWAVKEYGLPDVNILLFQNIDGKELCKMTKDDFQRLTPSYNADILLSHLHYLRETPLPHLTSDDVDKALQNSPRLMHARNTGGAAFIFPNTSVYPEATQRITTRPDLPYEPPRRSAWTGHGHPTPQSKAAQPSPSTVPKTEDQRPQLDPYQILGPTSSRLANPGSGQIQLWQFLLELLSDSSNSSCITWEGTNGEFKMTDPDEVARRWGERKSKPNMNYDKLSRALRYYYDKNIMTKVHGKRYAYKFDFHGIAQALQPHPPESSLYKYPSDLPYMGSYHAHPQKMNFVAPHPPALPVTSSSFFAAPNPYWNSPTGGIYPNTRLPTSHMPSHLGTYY
# Procedure, shortened: as §1
# [8] = target: ELF1 (Homo sapiens, UniProt P32519 1-619); conditions: protein: recombinant; tags: N-terminal GST; dsDNA, one strand shown
# Procedure, shortened: as §1
# [9] = target: SPI1 (Homo sapiens, UniProt P17947 1-270); conditions: protein: recombinant; tags: N-terminal GST; dsDNA, one strand shown
# Procedure, shortened: as §1
# [10] = target: SPIB (Homo sapiens, UniProt Q01892 1-262); conditions: protein: recombinant; tags: N-terminal GST; dsDNA, one strand shown
# Procedure, shortened: as §1
# [11] = target: T7, ETV3L (Homo sapiens, UniProt Q6ZN32 1-361); conditions: protein: recombinant; tags: N-terminal GST; dsDNA, one strand shown
# T7 sequence: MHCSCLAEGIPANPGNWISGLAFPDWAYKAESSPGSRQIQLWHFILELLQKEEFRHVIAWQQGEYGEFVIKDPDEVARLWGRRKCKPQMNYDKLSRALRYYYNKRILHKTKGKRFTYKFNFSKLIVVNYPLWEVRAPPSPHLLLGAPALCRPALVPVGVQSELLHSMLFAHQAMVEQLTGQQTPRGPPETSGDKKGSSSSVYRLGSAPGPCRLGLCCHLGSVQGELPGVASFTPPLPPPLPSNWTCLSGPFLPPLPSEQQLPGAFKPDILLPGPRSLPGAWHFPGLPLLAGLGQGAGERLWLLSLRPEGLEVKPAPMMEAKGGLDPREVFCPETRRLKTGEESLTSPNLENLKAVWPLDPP
# Procedure, shortened: as §1
# [12] = target: T8, ETS2 (Homo sapiens, UniProt P15036 1-469); conditions: protein: recombinant; tags: N-terminal GST; dsDNA, one strand shown
# T8 sequence: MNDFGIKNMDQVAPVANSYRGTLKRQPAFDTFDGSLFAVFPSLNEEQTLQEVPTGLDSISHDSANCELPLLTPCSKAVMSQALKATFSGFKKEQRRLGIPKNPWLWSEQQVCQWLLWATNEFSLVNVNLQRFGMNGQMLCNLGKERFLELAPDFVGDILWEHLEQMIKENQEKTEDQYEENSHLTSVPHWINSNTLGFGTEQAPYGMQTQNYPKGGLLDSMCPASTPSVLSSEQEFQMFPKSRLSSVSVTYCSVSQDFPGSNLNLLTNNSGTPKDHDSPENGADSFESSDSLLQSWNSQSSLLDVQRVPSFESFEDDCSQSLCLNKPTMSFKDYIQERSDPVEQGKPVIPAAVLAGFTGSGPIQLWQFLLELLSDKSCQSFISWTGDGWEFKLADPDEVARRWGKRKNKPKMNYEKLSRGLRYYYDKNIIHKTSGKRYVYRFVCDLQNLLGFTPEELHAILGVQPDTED
# Procedure, shortened: as §1
# [13] = target: T9, ETV7 (Homo sapiens, UniProt Q9Y603 1-341); conditions: protein: recombinant; tags: N-terminal GST; dsDNA, one strand shown
# T9 sequence: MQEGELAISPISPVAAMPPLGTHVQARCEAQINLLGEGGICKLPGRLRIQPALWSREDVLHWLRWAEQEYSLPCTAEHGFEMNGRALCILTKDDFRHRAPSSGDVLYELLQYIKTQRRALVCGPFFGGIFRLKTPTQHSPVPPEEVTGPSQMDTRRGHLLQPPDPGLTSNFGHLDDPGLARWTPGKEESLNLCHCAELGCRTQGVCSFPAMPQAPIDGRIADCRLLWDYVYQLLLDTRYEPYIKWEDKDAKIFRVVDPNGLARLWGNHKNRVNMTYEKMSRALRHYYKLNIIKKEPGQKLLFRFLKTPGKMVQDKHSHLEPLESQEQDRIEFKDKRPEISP
# Procedure, shortened: as §1
# [14] = target: ETV6 (Homo sapiens, UniProt P41212 1-452); conditions: protein: recombinant; tags: N-terminal GST; dsDNA, one strand shown
# Procedure, shortened: as §1
# Sequence of HSF1 (Q00613 whole entry, the tested form may be a part): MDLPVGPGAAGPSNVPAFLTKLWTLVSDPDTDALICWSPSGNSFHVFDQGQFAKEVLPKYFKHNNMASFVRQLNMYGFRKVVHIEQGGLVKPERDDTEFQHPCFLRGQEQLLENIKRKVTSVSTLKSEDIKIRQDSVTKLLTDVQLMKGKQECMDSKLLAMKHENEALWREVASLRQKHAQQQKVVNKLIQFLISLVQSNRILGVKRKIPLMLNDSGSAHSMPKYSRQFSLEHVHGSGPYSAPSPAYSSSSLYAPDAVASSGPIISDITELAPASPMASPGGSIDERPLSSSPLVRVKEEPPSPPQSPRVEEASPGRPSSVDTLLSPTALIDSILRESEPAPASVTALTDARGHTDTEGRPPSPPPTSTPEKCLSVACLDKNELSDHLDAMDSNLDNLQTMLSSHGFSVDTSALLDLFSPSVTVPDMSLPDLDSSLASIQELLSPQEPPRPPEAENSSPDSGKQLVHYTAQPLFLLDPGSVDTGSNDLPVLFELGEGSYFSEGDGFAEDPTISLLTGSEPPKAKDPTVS
# Sequence of ELF1 (P32519 whole entry): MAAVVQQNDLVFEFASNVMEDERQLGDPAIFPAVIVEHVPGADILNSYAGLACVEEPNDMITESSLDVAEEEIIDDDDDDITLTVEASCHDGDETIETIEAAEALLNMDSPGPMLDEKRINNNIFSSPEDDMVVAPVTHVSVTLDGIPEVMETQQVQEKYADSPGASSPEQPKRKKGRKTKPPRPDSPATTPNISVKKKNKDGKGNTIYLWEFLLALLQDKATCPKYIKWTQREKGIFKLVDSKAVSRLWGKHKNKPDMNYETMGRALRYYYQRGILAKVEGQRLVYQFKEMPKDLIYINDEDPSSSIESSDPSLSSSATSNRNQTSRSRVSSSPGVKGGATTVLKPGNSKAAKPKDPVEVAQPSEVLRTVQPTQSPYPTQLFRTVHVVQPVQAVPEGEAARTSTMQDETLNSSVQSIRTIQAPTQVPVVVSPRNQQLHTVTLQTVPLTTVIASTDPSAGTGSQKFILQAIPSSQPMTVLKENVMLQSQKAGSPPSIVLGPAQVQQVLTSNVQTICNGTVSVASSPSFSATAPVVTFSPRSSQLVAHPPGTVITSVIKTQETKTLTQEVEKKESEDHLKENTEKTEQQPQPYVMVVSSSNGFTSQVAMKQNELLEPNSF
# Sequence of ETV6 (P41212 whole entry): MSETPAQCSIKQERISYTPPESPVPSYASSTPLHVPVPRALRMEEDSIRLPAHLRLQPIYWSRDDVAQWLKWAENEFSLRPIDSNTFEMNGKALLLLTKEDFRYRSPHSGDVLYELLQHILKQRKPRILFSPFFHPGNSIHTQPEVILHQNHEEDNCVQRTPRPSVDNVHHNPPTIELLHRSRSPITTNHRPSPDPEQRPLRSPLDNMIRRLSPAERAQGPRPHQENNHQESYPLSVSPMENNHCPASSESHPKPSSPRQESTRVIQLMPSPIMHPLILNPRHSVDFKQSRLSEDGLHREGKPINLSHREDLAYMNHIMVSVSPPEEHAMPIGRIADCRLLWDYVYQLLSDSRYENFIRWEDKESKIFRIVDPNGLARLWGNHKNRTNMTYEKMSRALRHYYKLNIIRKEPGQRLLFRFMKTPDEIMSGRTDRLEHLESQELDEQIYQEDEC
# Sequence of SPIB (Q01892 whole entry): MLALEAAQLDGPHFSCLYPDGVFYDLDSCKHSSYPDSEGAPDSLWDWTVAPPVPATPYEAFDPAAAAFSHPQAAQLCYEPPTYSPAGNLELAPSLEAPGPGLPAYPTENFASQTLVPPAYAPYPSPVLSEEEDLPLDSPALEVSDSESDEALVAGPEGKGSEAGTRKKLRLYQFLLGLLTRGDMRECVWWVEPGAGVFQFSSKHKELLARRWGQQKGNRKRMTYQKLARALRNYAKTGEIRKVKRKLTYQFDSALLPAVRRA
sequence,measurement,setting,value
GATCGA,binding signal,[1],"1.07 fold enrichment (6-mer frequency, TF over GST control)"
AGAGAA,binding signal,[1],"1.36 fold enrichment (6-mer frequency, TF over GST control)"
AGAAGG,binding signal,[1],"1.28 fold enrichment (6-mer frequency, TF over GST control)"
GTCTAG,binding signal,[1],"1.48 fold enrichment (6-mer frequency, TF over GST control)"
GATGGA,binding signal,[1],"1.1 fold enrichment (6-mer frequency, TF over GST control)"
same,binding signal,[2],"1.22 fold enrichment (6-mer frequency, TF over GST control)"
same,binding signal,[3],"1.04 fold enrichment (6-mer frequency, TF over GST control)"
same,binding signal,[4],"1.02 fold enrichment (6-mer frequency, TF over GST control)"
CACTAG,binding signal,[5],"1.04 fold enrichment (6-mer frequency, TF over GST control)"
same,binding signal,[6],"1.02 fold enrichment (6-mer frequency, TF over GST control)"
same,binding signal,[7],"1.04 fold enrichment (6-mer frequency, TF over GST control)"
same,binding signal,[8],"1.09 fold enrichment (6-mer frequency, TF over GST control)"
same,binding signal,[9],"1.06 fold enrichment (6-mer frequency, TF over GST control)"
same,binding signal,[10],"1 fold enrichment (6-mer frequency, TF over GST control)"
same,binding signal,[1],"1.24 fold enrichment (6-mer frequency, TF over GST control)"
same,binding signal,[2],"1.05 fold enrichment (6-mer frequency, TF over GST control)"
same,binding signal,[3],"1.06 fold enrichment (6-mer frequency, TF over GST control)"
same,binding signal,[11],"1.03 fold enrichment (6-mer frequency, TF over GST control)"
same,binding signal,[12],"1.01 fold enrichment (6-mer frequency, TF over GST control)"
same,binding signal,[13],"1.01 fold enrichment (6-mer frequency, TF over GST control)"
same,binding signal,[14],"1.01 fold enrichment (6-mer frequency, TF over GST control)"
